Test results: ChEMBL document CHEMBL1961873, “Compounds: GSK PKIS; Assays: Nanosyn kinase panel” (2012)

Tests used:
[1] = biological target: Serine/threonine-protein kinase PAK 6 (Homo sapiens) (UniProt Q9NQU5); settings: at 1 µM;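 further: values are mean percent inhibition of PAK6 kinase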
[2] = system: Tyrosine-protein kinase ABL1 (Homo sapiens), P00519 [E255K]; settings: at 0.1 µM
[3] = system: Tyrosine-protein kinase ABL1 (Homo sapiens), P00519 [E255K]; settings: at 1 µM
[4] = system: Tyrosine-protein kinase ABL1 (Homo sapiens), P00519 [H396P]; settings: at 0.1 µM
[5] = system: Tyrosine-protein kinase ABL1 (Homo sapiens), P00519 [H396P]; settings: at 1 µM
[6] = system: Tyrosine-protein kinase ABL1 (Homo sapiens), P00519 [M351T]; settings: at 0.1 µM
[7] = system: Tyrosine-protein kinase ABL1 (Homo sapiens), P00519 [M351T]; settings: at 1 µM
[8] = system: Tyrosine-protein kinase ABL1 (Homo sapiens), P00519 [Q252H]; settings: at 0.1 µM
[9] = system: Tyrosine-protein kinase ABL1 (Homo sapiens), P00519 [Q252H]; settings: at 1 µM
[10] = system: Tyrosine-protein kinase ABL1 (Homo sapiens), P00519 [T315I]; settings: at 0.1 µM

Serine/threonine-protein kinase PAK 6 (Homo sapiens), sequence (Q9NQU5 whole entry, looked up): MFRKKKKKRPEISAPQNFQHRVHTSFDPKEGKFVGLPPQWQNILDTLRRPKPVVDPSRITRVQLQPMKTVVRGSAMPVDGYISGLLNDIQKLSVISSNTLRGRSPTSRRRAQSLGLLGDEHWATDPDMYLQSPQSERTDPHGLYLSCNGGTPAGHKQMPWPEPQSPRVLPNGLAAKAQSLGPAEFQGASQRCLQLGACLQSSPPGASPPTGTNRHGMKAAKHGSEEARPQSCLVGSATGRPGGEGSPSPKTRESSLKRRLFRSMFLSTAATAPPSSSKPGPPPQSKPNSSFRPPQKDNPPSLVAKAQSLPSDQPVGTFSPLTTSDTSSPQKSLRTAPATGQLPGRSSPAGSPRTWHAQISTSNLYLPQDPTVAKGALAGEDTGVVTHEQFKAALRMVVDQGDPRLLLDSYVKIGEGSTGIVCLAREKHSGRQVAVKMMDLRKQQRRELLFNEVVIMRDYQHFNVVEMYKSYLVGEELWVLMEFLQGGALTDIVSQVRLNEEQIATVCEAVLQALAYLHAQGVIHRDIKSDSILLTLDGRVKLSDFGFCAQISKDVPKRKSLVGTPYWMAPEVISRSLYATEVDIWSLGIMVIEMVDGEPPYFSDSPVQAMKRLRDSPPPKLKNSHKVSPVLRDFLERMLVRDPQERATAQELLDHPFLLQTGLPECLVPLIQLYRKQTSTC

CCN(CC)Cc1ccc(Nc2nccc(-c3cnn4ncccc34)n2)cc1
inhibition [1]: -2.98%
inhibition [2]: 2.66%
inhibition [3]: 22.6%
inhibition [4]: 8.9%
inhibition [5]: 37.5%
inhibition [6]: 4.62%
inhibition [7]: 37.4%
inhibition [8]: 8.65%
inhibition [9]: 43.2%
inhibition [10]: 7.91%

Clc1ccc(CNc2nccc(-c3cnn4ncccc34)n2)cc1
inhibition [1]: -0.19%
inhibition [2]: 4.07%
inhibition [3]: 3.72%
inhibition [4]: 4.81%
inhibition [5]: 5.52%
inhibition [6]: 4.62%
inhibition [7]: 3.11%
inhibition [8]: 2.33%
inhibition [9]: 6.07%
inhibition [10]: 0.52%

Fc1ccc(-c2ncn(C3CCNCC3)c2-c2ccnc(Oc3ccc4c(c3)OCO4)n2)cc1
inhibition [1]: -5.42%
inhibition [2]: 2.98%
inhibition [3]: 4.48%
inhibition [4]: 5.49%
inhibition [5]: 7.54%
inhibition [6]: 1.29%
inhibition [7]: 3.88%
inhibition [8]: 4.09%
inhibition [9]: 6.75%
inhibition [10]: 3.51%

COc1cc(N2CCN(C(C)C)CC2)ccc1Nc1nc(Nc2ccc(F)cc2C(=O)NC[C@@H](O)CO)c2cc[nH]c2n1
inhibition [1]: -2.37%
inhibition [2]: 1.32%
inhibition [3]: 5.35%
inhibition [4]: 2.98%
inhibition [5]: 5.65%
inhibition [6]: 3.03%
inhibition [7]: 5.84%
inhibition [8]: 3.53%
inhibition [9]: 4.72%
inhibition [10]: 2.48%

C/C(Nc1ccc(S(N)(=O)=O)cc1)=C1/C(=O)Nc2ccccc21
inhibition [1]: 0.59%
inhibition [2]: -1.03%
inhibition [3]: 3.45%
inhibition [4]: 0.93%
inhibition [5]: 7.24%
inhibition [6]: 3.92%
inhibition [7]: 14.7%
inhibition [8]: 2.51%
inhibition [9]: 13.6%
inhibition [10]: 1.39%

NS(=O)(=O)c1ccc(N/N=C2\C(=O)Nc3ccc(C(=O)NCCCn4ccnc4)cc32)cc1
inhibition [2]: 5.15%
inhibition [3]: 10.9%
inhibition [4]: 5.17%
inhibition [5]: 14.3%
inhibition [6]: 0.91%
inhibition [7]: 14.2%
inhibition [8]: 5.21%
inhibition [9]: 13.1%
inhibition [10]: 3.66%

Fc1ccc(-c2ncn(CCCN3CCOCC3)c2-c2ccncc2)cc1
inhibition [1]: -7.59%
inhibition [2]: 0.23%
inhibition [3]: 0.13%
inhibition [4]: 0.23%
inhibition [5]: -0.46%
inhibition [6]: -2.27%
inhibition [7]: 1.4%
inhibition [8]: -1.12%
inhibition [9]: -0.09%
inhibition [10]: -1.3%

Cc1ccc(C(=O)NC(C)C)cc1-c1ccc(C(=O)NCC2CC2)cc1
inhibition [2]: -0.92%
inhibition [3]: -0.81%
inhibition [4]: -1.54%
inhibition [5]: -1.16%
inhibition [6]: -0.95%
inhibition [7]: 1.25%
inhibition [8]: -2.61%
inhibition [9]: -1.55%
inhibition [10]: -1.99%

COc1cc(Nc2ncc(-c3ccccc3)o2)cc(OC)c1OC
inhibition [2]: 5.32%
inhibition [3]: 36.8%
inhibition [4]: 12.7%
inhibition [5]: 61.5%
inhibition [6]: 14.3%
inhibition [7]: 61.2%
inhibition [8]: 11.2%
inhibition [9]: 57.7%
inhibition [10]: 1.79%

C[C@@H](Oc1cc(-n2cnc3ccc(OCC4CCN(C)CC4)cc32)sc1C(N)=O)c1ccccc1Cl
inhibition [1]: -3.14%
inhibition [2]: 0.13%
inhibition [3]: 4.51%
inhibition [4]: 2.87%
inhibition [5]: 9.39%
inhibition [6]: -0.56%
inhibition [7]: 5.2%
inhibition [8]: 4.18%
inhibition [9]: 8.32%
inhibition [10]: -2.27%

N#Cc1ccc(Oc2nccc(-c3c(-c4ccc(F)cc4)ncn3C3CCNCC3)n2)cc1
inhibition [1]: -7.23%
inhibition [2]: 2.37%
inhibition [3]: 3.79%
inhibition [4]: 3.91%
inhibition [5]: 5.59%
inhibition [6]: 2.13%
inhibition [7]: 4.25%
inhibition [8]: 4%
inhibition [9]: 6.46%
inhibition [10]: 3.62%

O=C(Nc1n[nH]c2cc(-c3cc(F)ccc3F)ccc12)C1CC1
inhibition [1]: -0.43%
inhibition [2]: 8.07%
inhibition [3]: 31.4%
inhibition [4]: 13.8%
inhibition [5]: 52.2%
inhibition [6]: 13%
inhibition [7]: 53.8%
inhibition [8]: 8.73%
inhibition [9]: 35.5%
inhibition [10]: 23.3%

CCc1ccc(Oc2nccc(-c3c(-c4ccc(F)cc4)ncn3C3CCNCC3)n2)cc1
inhibition [1]: 2.92%
inhibition [2]: 0.49%
inhibition [3]: 4.7%
inhibition [4]: 3.35%
inhibition [5]: 3.77%
inhibition [6]: 0.72%
inhibition [7]: 1.75%
inhibition [8]: 3.25%
inhibition [9]: 3.37%
inhibition [10]: 2.83%

COC(=O)Nc1nc2ccc(Sc3ccc(NC(=O)Nc4cc(C(F)(F)F)ccc4F)cc3)cc2[nH]1
inhibition [1]: 1.21%
inhibition [2]: -1.69%
inhibition [3]: 14.8%
inhibition [4]: 2.95%
inhibition [5]: 49.9%
inhibition [6]: 33.2%
inhibition [7]: 70.2%
inhibition [8]: 26.9%
inhibition [9]: 70.7%
inhibition [10]: 27.7%

C#Cc1cccc(Nc2ncnc3ccc(OCCCCNCCS(C)(=O)=O)cc23)c1
inhibition [1]: -2.58%
inhibition [2]: 4.64%
inhibition [3]: 19.7%
inhibition [4]: 7.05%
inhibition [5]: 23%
inhibition [6]: 4.14%
inhibition [7]: 19.2%
inhibition [8]: 6.79%
inhibition [9]: 22.7%
inhibition [10]: 3.9%

O=C(NCC1CC1)c1ccc(-c2cccc(C(=O)NC3CC3)c2)cc1
inhibition [1]: 8.38%
inhibition [2]: 2.4%
inhibition [3]: 3.09%
inhibition [4]: 3.44%
inhibition [5]: 3.43%
inhibition [6]: 2.14%
inhibition [7]: 4.08%
inhibition [8]: 2.78%
inhibition [9]: 4.27%
inhibition [10]: 2.52%

C[C@@H](Oc1cc(-n2cnc3ccc(OC4CCN(C)CC4)cc32)sc1C(N)=O)c1ccccc1Cl
inhibition [1]: -9.57%
inhibition [2]: 1.25%
inhibition [3]: 8.32%
inhibition [4]: 4.49%
inhibition [5]: 10.5%
inhibition [6]: 0.86%
inhibition [7]: 5.39%
inhibition [8]: 3.24%
inhibition [9]: 11%
inhibition [10]: 2.01%
